# Compound activity as filed in PubChem BioAssay.
# A selection: hits, their analogues and other compounds. The true share with any hit is near 10%.
# KB-3-1 tox – KB-3-1 parental cell cytotoxicity; KB-3-1 viability, CellTiter-Glo ATP luminescence, 72 h; Potency, µM (top dose mostly 46.1 µM), hits mostly cytotoxic; 400,000 tested, 1.4% active; note: nearly all actives have a fitted effect of over 60% in size
#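 KB-3-1 cells, DMEM (no phenol red) + 10% FBS; compound by pin transfer, 72 h, 37 °C. Readout: CellTiter-Glo luminescence after 10 min. Data normalized, curve-fitted.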
# Gal4-VP16 FLuc – inhibits Gal4-VP16 luciferase reporter, ROR gamma counter-screen; Drosophila S2 Gal4-VP16 UAS-luciferase, luminescence, 20 h; Potency, µM (doses to about 53.6 µM), hits mostly inhibitors; 310,000 tested, 3.5% active; AID 2546;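 note: Gal4-VP16 expression switched on by copper sulfate through the metallothionein promoter; nearly all actives have a fitted effect of over 50% in size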
# MCF10A rerep – induces DNA re-replication in MCF 10a normal breast cells; MCF 10A DNA re-replication, Hoechst nuclear intensity, 48 h; Potency, µM (doses to about 46.1 µM), hits mostly activators; 350,000 tested, 2.9% active; AID 624296; note: nearly all actives have a fitted effect of over 50% in size
# KB-V1 MDR tox – KB-V1 MDR subline cytotoxicity | KB-V1 MDR cells viability, CellTiter-Glo, 72 h | Potency, µM (highest dose often 46.1 µM), most hits filed as cytotoxic | 400,000 tested, 3.4% active; note: nearly all actives have a fitted effect of over 60% in size
#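 Cytotoxicity toward P-gp-expressing KB-V1 cells was determined as loss of CellTiter-Glo luminescence after 72 h at 37 degrees C. Compounds were tested in quantitative HTS format across a concentration range, with curves fitted to normalized data.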
# SW480 rereplic – DNA re-replication induction in SW480 cells. SW480 DNA re-replication, Hoechst DNA content imaging, 48 h. Potency, µM (series often up to 46.1 µM), most hits filed as activators. 340,000 tested, 1.8% active; note: nearly all actives have a fitted effect of over 55% in size
#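 Image-based read-out: total Hoechst fluorescence of nuclei (405 nm excitation, 500-530 nm emission), with hits raising the fraction of high-intensity nuclei. SW480 colon cells incubated 48 hr with compounds at 37 C.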
# RORg inh – ROR gamma (mouse) transcription inhibition. Drosophila S2 Gal4-RORgamma UAS-luciferase reporter, 20 h. Potency, µM (top dose mostly 53.6 µM), actives largely listed as inhibitors. 310,000 tested, 5.4% active. AID 2551; note: nearly all actives have a fitted effect of over 60% in size
# Target sequence (P51450 whole entry, looked up, the tested form may be a part): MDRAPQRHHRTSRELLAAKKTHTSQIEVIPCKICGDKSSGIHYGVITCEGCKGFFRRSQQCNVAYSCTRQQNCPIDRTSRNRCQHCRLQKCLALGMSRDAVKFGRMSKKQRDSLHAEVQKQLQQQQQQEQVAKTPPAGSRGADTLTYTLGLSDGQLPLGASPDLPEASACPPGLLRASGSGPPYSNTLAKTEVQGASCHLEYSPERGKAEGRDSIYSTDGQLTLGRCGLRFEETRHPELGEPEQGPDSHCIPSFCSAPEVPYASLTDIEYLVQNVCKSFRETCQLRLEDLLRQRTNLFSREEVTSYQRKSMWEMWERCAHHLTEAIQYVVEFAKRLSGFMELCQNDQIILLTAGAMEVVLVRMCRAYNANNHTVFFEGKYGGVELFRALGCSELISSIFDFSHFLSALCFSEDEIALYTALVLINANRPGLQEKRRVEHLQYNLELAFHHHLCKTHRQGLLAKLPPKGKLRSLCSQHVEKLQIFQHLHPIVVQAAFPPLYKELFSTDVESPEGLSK
#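 Using a luciferase readout, inhibitors were identified by reduced reporter activity in Drosophila cells coexpressing a copper-inducible Gal4–ROR gamma fusion and UAS-driven Photinus luciferase, incubated 20 hr after 700 uM copper sulfate.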
# Hits are given with their value; 0 = inactive; ? = inconclusive; - = no result shown; ! = not active in a repeat; [ ] = another dose, or the depositor's remark. Calls come from the whole dose curve; as a rule, active = well fitted curve in the direction sought with a large enough effect; inconclusive = small, poorly fitted or top-dose-only effect, or another doubt; inactive = no such curve, though single readings can be large; an effect the other way counts as inactive or inconclusive.
SMILES,KB-3-1 tox,Gal4-VP16 FLuc,MCF10A rerep,KB-V1 MDR tox,SW480 rereplic,RORg inh
Cc1ccc(N2C(=O)c3ccc(C(=O)N4CCN(c5cccc(C)c5C)CC4)cc3C2=O)cc1,0,20µM,0[0.0737 µM],?,0,?
CN(C)CCNC(=O)Cc1ccc(NC(=O)N2CCCCc3ccccc32)cc1,0,-,-,0,-,-
COc1ccccc1-c1cc(C(F)(F)F)nc(S(=O)(=O)CCCC(=O)N2CCCCC2C)n1 (centres undefined),?,15.8µM,3.98µM,0,?,11.2µM
Cc1cc(C(=O)NN=Cc2ccc(-c3ccc(F)cc3)o2)c(C)o1,0,-,0,0,0,-
CC1=CC(C)(C)N(S(=O)(=O)c2ccc(F)cc2)c2ccc(C)cc21,23µM,0,0,7.3µM,0,0
CCN(CC)CC(C)CNC(=O)CC(C(=O)N1CCc2ccccc21)n1ccnc1 (centres undefined),0,0,0,0,0,11.2µM
COc1ccc2nc(SCC(=O)NC3CCCC3)c(C)cc2c1,7.3µM,0,8.2µM,?,?,0
CC(=O)Nc1ccc(S(=O)(=O)NC2=C(N3CCN(Cc4ccccc4)CC3)C(=O)c3ccccc3C2=O)cc1,?,0,?,18µM!,?,?
COc1cccc(N2CCN(c3c4c(nc5ncnn35)CCC4)CC2)c1,23µM,?,0,?,0,0
CC(C)(C)c1ccc(OC(=O)Nc2ccc(O)c(C(=O)O)c2)cc1,0,1.3µM,0,0,0,?
O=C(/C=C/c1cc(Br)ccc1O)c1ccco1,?,?,?,16µM,?,?
CC(C)(C)Cc1c(-c2ccc(F)cc2)nc2ccc(Br)cn12,0,-,-,?,-,-
O=C(CNC(=S)NC(=O)C1CCCCC1)c1ccccc1,?,?,0,0,?,7.94µM
O=C(CSc1nnc(-c2cccc(F)c2)c(-c2cccc(F)c2)n1)NC1CCCCC1,0,-,-,0,-,-
Cc1ccc(C)c(NC(=O)Cn2c(=O)oc3cc(S(=O)(=O)NCc4ccccc4)ccc32)c1,0,-,-,0,-,-
C=C(CC[C@@H](C)[C@H]1CCC2[C@]1(C)CC[C@]13C[C@@]14CCC(OC(=O)/C=C/c1ccc(O)c(OC)c1)C(C)(C)[C@@H]4CC[C@@]23C)C(C)C (some centres undefined),-,0,0,-,0,0
CCCOc1ccc(-c2c(C(=O)N/N=C/c3ccsc3)nnn2-c2nonc2N)cc1,0,?,0,0,0,7.94µM
O=C(O/N=C\c1ccc(N2CCCCC2)c([N+](=O)[O-])c1)c1cccc(C(F)(F)F)c1,?,0[0.365 µM],0,?,0,0
COc1ccc(CCn2c(C)cc(C(=O)CSc3nc(N)cc(=O)[nH]3)c2C)cc1,0,?,?,0,0,0
Cc1ccc2oc(-c3ccc(Cl)c(NC(=O)c4ccc(-c5ccccc5[N+](=O)[O-])o4)c3)nc2c1,0,-,-,0,-,-
Cc1ccc(Cn2c(=O)n(CCCCC(=O)NCCc3ccc(Cl)cc3)c(=O)c3ccccc32)cc1,0,-,-,0,-,-
Cc1ccccc1N1CC(C(=O)Nc2ccc(S(=O)(=O)N3CCCCC3)cc2)CC1=O (centres undefined),0,0,0,0,0,0
CCOC(=O)c1ccc(NC(=O)c2nc[nH]c2C(=O)N2CCN(c3ccccc3)CC2)cc1,0,?,0,0,0[9.22 µM],?
COc1ccc(C(=O)Oc2ccc(F)cc2C(=O)/C=C/c2ccc(OC)c(OC)c2)cc1,0,?,0,?,?,?
Cc1ccc(NC(=S)N2CCCCCC2)c(C)c1,0,18µM,0,0,0,?
SMILES,KB-3-1 tox,Gal4-VP16 FLuc,MCF10A rerep,KB-V1 MDR tox,SW480 rereplic,RORg inh
CCC1=NN(C(=O)COc2ccccc2C)C(O)(c2ccncc2)C1 (centres undefined),0,?,0,0,0,4µM
COc1ccccc1-c1cc(C(F)(F)F)nc(S(=O)(=O)CCCC(=O)Nc2cccnc2Cl)n1,0,8.91µM,?,0,?,3.98µM
Cn1cc(/C=N/n2cnc3scc(-c4ccccc4)c3c2=O)c2ccccc21,5.2µM,0,?,2.1µM,15µM,0
Cc1ccc2c(c1)c(C)c(C)n2CC(O)CN1CCCCC1C (centres undefined),0,0,0,?,?,0
COc1cccc2cc(C(C)N(CCCN3CCOCC3)C(=S)Nc3ccc(C)c(C)c3)oc12 (centres undefined),0,?,0,0,0,11.2µM
Cc1ccc(S(=O)(=O)c2nnn3c2nc(N2CCN(c4ccc(F)cc4)CC2)c2cc(Cl)ccc23)cc1C,0,-,-,0,-,-
CN(C)c1ccc(CN2CCCCCC2)cc1,0,0,0,0,0,0
COc1cccc(CNC(=O)CCc2c(C)nn(-c3ccc(N4CCOCC4)nn3)c2C)c1,0,-,-,0,-,-
O=C1CC(c2nc3ccccc3n2CCCCOc2ccccc2)CN1c1ccccc1Cl (centres undefined),?,-,-,0,-,-
COc1cc2nc(NC(=O)c3ccccc3)[nH]c(=O)c2cc1OC,0,?,0,0,0,0
Cc1c(C(=O)Nc2ccccc2F)sc2ncnc(N(C)C3CCCCC3)c12,?,-,-,0,-,-
O=C1C(O)=C(O)C(=O)C(O)=C1O,-,0,0,-,0,0
CCn1ccnc1CN(C)Cc1cn(-c2cc(C)ccc2C)nc1-c1ccccc1,0,0,0,0,0,0
Cc1ccc(NC(=O)COc2cccc(Oc3ccccc3)c2)cc1S(=O)(=O)N1CCOCC1,16µM,-,0,12µM,0,-
CN(c1ccccc1)S(=O)(=O)c1ccc(C(=O)Nc2nccs2)cc1,0,?,0,0,0,0
Cc1ccc2nc(CSc3nnc(-c4ccco4)o3)cc(=O)n2c1,0,0,0,0,0,0
O=C(CSc1nnc(-c2cccnc2)n1C1CCCCC1)NC1CCCCC1,0,0,0,18.4µM,0,0
COc1ccc(-c2cc(-c3nc4ccccn4c3NCc3ccccc3)ccc2OC)cc1,0,-,5.8µM,?,16.4µM,-
Cc1cc(-c2cc(C)c(N)cc2C)c(C)cc1N,0,-,0,0,18µM,-
CC(C)c1ccc(NC(=O)c2csnn2)cc1,?,?,0,0,0,0
Cc1cc(C)n(-c2ccc(Cl)c(C(=O)NCc3ccccc3)n2)n1,0,0,0,11.6µM,0,0
CCN(c1ccccc1)S(=O)(=O)c1ccc(N2CCN(c3ccc(O)cc3)CC2)nc1,?,-,18µM,0,?,-
Cc1cc(C)nc(Nc2nc(C)c3cc4c(cc3n2)OCO4)n1,0,7.08µM,0,0,?,7.08µM
Cc1cnn(CCC(=O)NNC(=S)Nc2cccc(Cl)c2)c1,0,?,0,0,6.5µM,0.35µM
CC1(C)CC(=O)C2=C(C1)OC(N)=C(C#N)C2C#Cc1ccccc1 (centres undefined),0,0,8.9µM,0,?,0
CSCC[C@H](NC(=O)[C@@H]1CCCN1C(=O)[C@H](CCCN=C(N)N)NC(=O)[C@H](CC(C)C)NC(=O)[C@@H]1CCCN1C(=O)[C@@H](NC(=O)[C@@H](N)CCC(N)=O)C(C)C)C(=O)N[C@H](C(=O)N[C@@H](Cc1ccc(O)cc1)C(=O)N[C@@H](CCCCN)C(=O)O)[C@@H](C)O,-,0,-,-,-,0
COc1cc2cc(CNc3ccccc3)c(=O)n(CC(=O)Nc3ccccc3)c2cc1OC,0,-,-,?,-,-
Cc1scc(C(=O)NNC(=S)NCC2CCCO2)c1C (centres undefined),0,0,?,0,0,4.5µM
